Inconclusive results are not listed. Entries that show only a call come without a potency. Active and inactive are the calls of the source. Calls come from the whole dose curve; as a rule, active = well fitted cell-killing curve with a large enough effect; inconclusive = small, poorly fitted or top-dose-only effect; inactive = flat fitted curve, though single readings scatter.

These results are taken from PubChem BioAssay (NCATS).

The test can be described thus: Cell Viability - LYMP2-020 (AID 986).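 Note: cells exposed to compound for 24 h at 37 °C; nearly all actives have a fitted effect of over 55% in size.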 As to conditions: series mostly up to 92.2 µM. An excerpt: NIH Chemical Genomics Center [NCGC]
NIH Molecular Libraries Screening Centers Network [MLSCN]
National Institutes of Environmental Health Sciences [NIEHS]
National Toxicology Program [NTP]
We have developed a 1536-well cell-based assay for quantitative high throughput screening (qHTS) against a number of cell lines to determine in vitro cytotoxicity of small molecules. This particular assay uses a human lymphoblastoid cell line (LYMP2-020) purchased from Coriell Institute for Medical Research.
NCGC Assay Protocol Summary:
The CellTiter-Glo luminescent cell viability assay (Promega) is a homogeneous method to measure the number of viable cells in culture. The end point readout of this assay is based on quantitation of intracellular ATP, an indicator of metabolic activity, using the luciferase reaction. Luciferase catalyzes the oxidation of beetle Luciferin to oxyluciferin and light in the presence of ATP. The luminescent signal is proportional to amount of ATP present.
Using the CellTiter-Glo luminescent cell viability assay, the amount of cellular ATP was measured in the lymphoblastoid cell line with complete culture medium following compound treatment for 24 hours. The assay was performed in opaque white Kalypsys 1536-well plates. In the screen, tetraoctylammonium bromide was used as positive control. Library compounds were measured for their ability to cause acute toxicity in the cell line, as reflected by a decrease in intracellular ATP levels, in a concentration-dependent manner. […] AC50 values were determined from concentration-response data modeled with the standard Hill equation.
qHTS protocol for CellTiter Glo lymphoblastoid cellular assay
[Step] [Parameter] [Value] [Description]
1. Reagent; 5 uL; 2500 lymphoblastoid cells/well
2. Time; 5 hr; 37 C incubation
4. Controls; 23 nL; Tetraoctylammonium bromide 6.4pM to 92 uM
5. Time; 24 hr; 37 C incubation
6. Reagent; 5 uL; CellTiter Glo reagent
7. Time; 30 min; Room Temperature
8. Detection; Luminescence; Viewlux plate reader
Keywords: cell viability, cytotoxicity, lymphoblastoid cell line, luminescence, NTPHTS, NTPHTS_NCGC, NIEHS, DSSTox, MLSMR, MLSCN, NIH Roadmap, qHTS, NCGC
On to `Cc1ccccc1C(=O)O`, for which the Potency entry is “inactive”.

Consider `O=Cc1ccc(C(=O)O)cc1`, for which the Potency result is “inactive”.

For `COc1ccc(N)c(OC)c1`, the Potency entry was “inactive”.

In the case of `C=CCOC(=O)COCCC(C)C`, the Potency entry was “inactive”.

Regarding `OC(CCl)CCl`, the Potency entry was “inactive”.

Take `Oc1cccc(Nc2ccccc2)c1`: the Potency entry was “inactive”.

Turning to `Cc1ccccc1Br`, the Potency result is “inactive”.

For `CC(O)CC(C)O` (stereo not given), the Potency result is “inactive”.

`CC(=O)CC(C)C`: the Potency entry is “inactive”.

In the case of `Cc1cccc2sc(N)nc12`, the Potency result was “inactive”.

`Cc1ccc(C)c(O)c1`: the Potency entry is “inactive”.

As for `O=C(O)c1ccccc1[N+](=O)[O-]`, the Potency entry was “inactive”.

Turning to `CCOC(C)(C)C`, the Potency result is “inactive”.

`O=[N+]([O-])c1cc(C(F)(F)F)ccc1Cl`: the Potency result was “inactive”.

As to `C=C(C)C(=O)OC`, the Potency entry is “inactive”.

Consider `C=CC(=O)NC(C)C`, for which the Potency entry is “inactive”.

With `Cc1cccc(C)c1`, the Potency result was “inactive”.

As for `CCC(C)(C)OC`, the Potency result was “inactive”.

Regarding `COC(=O)CCC(=O)OC`, the Potency entry is “inactive”.

On to `C=C(C)C(=O)OCCCCCC`, for which the Potency result was “inactive”.

In the case of `Cc1ccc(Cl)cc1`, the Potency result is “inactive”.

Take `COc1ccccc1[N+](=O)[O-]`: the Potency result was “inactive”.

Take `CCOCCOCC`: the Potency entry is “inactive”.

For the compound `CC(=O)OC(C)=O`, the Potency entry was “inactive”.

On to `Nc1cc([N+](=O)[O-])ccc1C(=O)O`, for which the Potency entry is “inactive”.

As for `CC(=O)c1nccs1`, the Potency entry is “inactive”.

On to `O=C(O)c1ccc(C(=O)O)cc1`, for which the Potency result is “inactive”.

In the case of `CCCCCCO`, the Potency entry was “inactive”.

Regarding `C=C(C)C1CC=C(C)C(OC(C)=O)C1` (stereo not given), the Potency entry is “inactive”.

Take `CCOc1cc(OCC)c(C(C)=O)cc1OCC`: the Potency entry is “inactive”.

As for `O=C1C=CCCC1`, the Potency entry was “inactive”.

As to `O=C(O)c1cc(Cl)cc(Cl)c1`, the Potency entry was “inactive”.

Consider `CC(C)C=O`, for which the Potency entry was “inactive”.

Consider `O=CNc1ccccc1`, for which the Potency result was “inactive”.

As for `N#CCc1ccccc1[N+](=O)[O-]`, the Potency result is “inactive”.

Take `NCCCCCCN`: the Potency entry is “inactive”.

With `CNC(=O)c1ccccc1`, the Potency result was “inactive”.

Consider `Cc1ccc(Cl)cc1N`, for which the Potency result is “inactive”.

With `CNC(=O)N(c1ccccc1)c1ccccc1`, the Potency result was “inactive”.

With `CCCCCCCCCCCCOCC1CO1` (stereo not given), the Potency result was “inactive”.
